What all share (assay): PBM; 200 nM protein, PBS
What all share (settings): dsDNA, one strand shown

Assay [1] has as its target T1, VENTX (Homo sapiens, UniProt O95231 78-163).
T1 sequence: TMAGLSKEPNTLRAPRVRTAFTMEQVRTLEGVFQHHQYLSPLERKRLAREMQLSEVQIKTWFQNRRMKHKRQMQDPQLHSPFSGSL

In assay [2] the target is T2, PAX4 (Homo sapiens, UniProt O43316 9-242).
T2 sequence: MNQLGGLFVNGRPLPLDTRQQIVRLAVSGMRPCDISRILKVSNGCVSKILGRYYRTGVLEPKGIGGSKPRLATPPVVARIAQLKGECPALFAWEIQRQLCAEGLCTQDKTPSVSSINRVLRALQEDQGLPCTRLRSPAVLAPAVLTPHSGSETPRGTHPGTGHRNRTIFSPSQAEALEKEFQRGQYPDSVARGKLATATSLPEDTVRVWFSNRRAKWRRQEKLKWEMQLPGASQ

The target in assay [3] is HOXA2 (Homo sapiens, UniProt O43364 129-215, R185K).
The target of assay [4] is VAX1 (Homo sapiens, UniProt Q5SQQ9 86-172).
Assay [5] concerns the target T3, PAX4 (Homo sapiens, UniProt O43316 9-242, R227W).
T3 sequence: T2 sequence with R219W

In assay [6] the target is HOXA2 (Homo sapiens, UniProt O43364 129-215, Y150S).
The target of assay [7] is HOXA2 (Homo sapiens, UniProt O43364 129-215).
Assay [8] has as its target HOXB9 (Homo sapiens, UniProt P17482 171-250, T197M).
The target in assay [9] is HOXA7 (Homo sapiens, UniProt P31268 116-202).
For assay [10], the target named is HOXB6 (Homo sapiens, UniProt P17509 132-218, K202E).
The target in assay [11] is HOXA7 (Homo sapiens, UniProt P31268 116-202, W177C).
For assay [12], the target named is HOXB6 (Homo sapiens, UniProt P17509 132-218).
Assay [13] has as its target HOXB9 (Homo sapiens, UniProt P17482 171-250).
In assay [14] the target is HOXB9 (Homo sapiens, UniProt P17482 171-250, R186Q).
The target in assay [15] is HOXC9 (Homo sapiens, UniProt P31274 178-260, K195R).
The target in assay [16] is HOXC9 (Homo sapiens, UniProt P31274 178-260).
Assay [17] addresses HOXC9 (Homo sapiens, UniProt P31274 178-260, R193K).
The target of assay [18] is HOXC10 (Homo sapiens, UniProt Q9NYD6 254-340, K271E).
Assay [19] has as its target HOXC9 (Homo sapiens, UniProt P31274 178-260, R222W).

Where a chain is given by its changes, count along the chain named.

Results on 20 sequences are retold here after article PMC11006913.

HOXC9 (Homo sapiens, UniProt P31274 178-260, K195R), sequence (P31274 178-260 K195R): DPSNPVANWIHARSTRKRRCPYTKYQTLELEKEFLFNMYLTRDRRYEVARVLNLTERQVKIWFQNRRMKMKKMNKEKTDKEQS
HOXB9 (Homo sapiens, UniProt P17482 171-250, R186Q), sequence (P17482 171-250 R186Q): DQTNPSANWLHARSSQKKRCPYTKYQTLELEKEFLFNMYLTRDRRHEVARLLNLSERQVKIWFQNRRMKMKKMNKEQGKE
HOXC9 (Homo sapiens, UniProt P31274 178-260), sequence (P31274 178-260): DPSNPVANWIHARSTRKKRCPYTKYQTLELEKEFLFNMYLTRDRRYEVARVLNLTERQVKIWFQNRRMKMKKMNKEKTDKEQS
HOXC9 (Homo sapiens, UniProt P31274 178-260, R222W), sequence (P31274 178-260 R222W): as the sequence (P31274 178-260) above, with R45W counted along it
HOXA2 (Homo sapiens, UniProt O43364 129-215), sequence (O43364 129-215): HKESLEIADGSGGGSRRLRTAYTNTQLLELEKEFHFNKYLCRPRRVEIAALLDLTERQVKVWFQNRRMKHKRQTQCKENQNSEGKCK
HOXA7 (Homo sapiens, UniProt P31268 116-202), sequence (P31268 116-202): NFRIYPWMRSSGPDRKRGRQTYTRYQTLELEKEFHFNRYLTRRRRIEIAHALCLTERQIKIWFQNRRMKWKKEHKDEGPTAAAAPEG
HOXA7 (Homo sapiens, UniProt P31268 116-202, W177C), sequence (P31268 116-202 W177C): as the sequence (P31268 116-202) above, with W62C counted along it
HOXC9 (Homo sapiens, UniProt P31274 178-260, R193K), sequence (P31274 178-260 R193K): as the sequence (P31274 178-260) above, with R16K counted along it
HOXB6 (Homo sapiens, UniProt P17509 132-218), sequence (P17509 132-218): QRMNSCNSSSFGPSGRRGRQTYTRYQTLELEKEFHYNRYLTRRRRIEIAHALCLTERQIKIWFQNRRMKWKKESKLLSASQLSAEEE
VAX1, sequence (Q5SQQ9 86-172): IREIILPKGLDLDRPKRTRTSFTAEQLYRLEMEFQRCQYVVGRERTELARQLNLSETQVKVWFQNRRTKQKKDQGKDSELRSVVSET
HOXB9 (Homo sapiens, UniProt P17482 171-250, T197M), sequence (P17482 171-250 T197M): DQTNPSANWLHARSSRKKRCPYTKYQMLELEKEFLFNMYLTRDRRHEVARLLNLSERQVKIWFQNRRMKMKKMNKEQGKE
HOXB9 (Homo sapiens, UniProt P17482 171-250), sequence (P17482 171-250): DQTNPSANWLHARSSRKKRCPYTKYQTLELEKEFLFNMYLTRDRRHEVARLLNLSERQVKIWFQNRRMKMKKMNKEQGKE
HOXA2 (Homo sapiens, UniProt O43364 129-215, Y150S), sequence (O43364 129-215 Y150S): as the sequence (O43364 129-215) above, with Y22S counted along it
HOXA2 (Homo sapiens, UniProt O43364 129-215, R185K), sequence (O43364 129-215 R185K): as the sequence (O43364 129-215) above, with R57K counted along it
HOXB6 (Homo sapiens, UniProt P17509 132-218, K202E), sequence (P17509 132-218 K202E): as the sequence (P17509 132-218) above, with K71E counted along it
HOXC10, sequence (Q9NYD6 254-340 K271E): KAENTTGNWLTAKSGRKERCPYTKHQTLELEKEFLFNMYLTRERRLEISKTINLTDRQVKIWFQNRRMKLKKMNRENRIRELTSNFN

Regarding AATTAGTG, the binding signal in assay [1] is 12.3 upbm affinity estimate (log intensity, higher = more binding, comparable within an allelic series); in assay [2], 12.4 upbm affinity estimate (log intensity, higher = more binding, comparable within an allelic series); in assay [3], 13.1 upbm affinity estimate (log intensity, higher = more binding, comparable within an allelic series); in assay [4], 12.8 upbm affinity estimate (log intensity, higher = more binding, comparable within an allelic series); in assay [5], 11.1 upbm affinity estimate (log intensity, higher = more binding, comparable within an allelic series); in assay [6], 10.8 upbm affinity estimate (log intensity, higher = more binding, comparable within an allelic series). Also, in assay [7], the binding signal is 12.2 upbm affinity estimate (log intensity, higher = more binding, comparable within an allelic series).
Take CCCAATTA: the binding signal is 12.4 upbm affinity estimate (log intensity, higher = more binding, comparable within an allelic series) in [1]; 12.1 upbm affinity estimate (log intensity, higher = more binding, comparable within an allelic series) in assay [2]; 12.7 upbm affinity estimate (log intensity, higher = more binding, comparable within an allelic series) in assay [4]; 10.7 upbm affinity estimate (log intensity, higher = more binding, comparable within an allelic series) in assay [5].
Turning to AATTAGCC, the binding signal is 12.1 upbm affinity estimate (log intensity, higher = more binding, comparable within an allelic series) in assay [2]; 12.7 upbm affinity estimate (log intensity, higher = more binding, comparable within an allelic series) in assay [4]; 10.6 upbm affinity estimate (log intensity, higher = more binding, comparable within an allelic series) in assay [5].
Turning to AATTAACG, the binding signal in assay [2] was 12.2 upbm affinity estimate (log intensity, higher = more binding, comparable within an allelic series); in [5], 10.9 upbm affinity estimate (log intensity, higher = more binding, comparable within an allelic series).
With GACAATTA, the binding signal in assay [8] is 9.97 upbm affinity estimate (log intensity, higher = more binding, comparable within an allelic series); in assay [9] it was 11.2 upbm affinity estimate (log intensity, higher = more binding, comparable within an allelic series); in assay [10], 9.96 upbm affinity estimate (log intensity, higher = more binding, comparable within an allelic series); in [11], 8.85 upbm affinity estimate (log intensity, higher = more binding, comparable within an allelic series); in assay [12], 11.7 upbm affinity estimate (log intensity, higher = more binding, comparable within an allelic series).
As to GAGGGGGC, the binding signal in assay [8] is 8.48 upbm affinity estimate (log intensity, higher = more binding, comparable within an allelic series); in [13], 8.37 upbm affinity estimate (log intensity, higher = more binding, comparable within an allelic series); in assay [3], 10.1 upbm affinity estimate (log intensity, higher = more binding, comparable within an allelic series); in [14], 8.62 upbm affinity estimate (log intensity, higher = more binding, comparable within an allelic series); in assay [6], 10.2 upbm affinity estimate (log intensity, higher = more binding, comparable within an allelic series); in assay [7], 7.38 upbm affinity estimate (log intensity, higher = more binding, comparable within an allelic series).
For the sequence AATTAAGT, the binding signal in [2] was 12.1 upbm affinity estimate (log intensity, higher = more binding, comparable within an allelic series); in assay [3], 12.8 upbm affinity estimate (log intensity, higher = more binding, comparable within an allelic series); in assay [5], 10.8 upbm affinity estimate (log intensity, higher = more binding, comparable within an allelic series); in [6], 10.8 upbm affinity estimate (log intensity, higher = more binding, comparable within an allelic series); in [7], 11.7 upbm affinity estimate (log intensity, higher = more binding, comparable within an allelic series).
Regarding AATTAAAT, the binding signal in assay [8] is 10 upbm affinity estimate (log intensity, higher = more binding, comparable within an allelic series); in assay [15], 12.5 upbm affinity estimate (log intensity, higher = more binding, comparable within an allelic series); in assay [2] it was 12.3 upbm affinity estimate (log intensity, higher = more binding, comparable within an allelic series); in assay [13] it was 11.8 upbm affinity estimate (log intensity, higher = more binding, comparable within an allelic series); in assay [16] it was 12.5 upbm affinity estimate (log intensity, higher = more binding, comparable within an allelic series); in assay [17], 12.6 upbm affinity estimate (log intensity, higher = more binding, comparable within an allelic series). In addition, the binding signal in [18] was 11.9 upbm affinity estimate (log intensity, higher = more binding, comparable within an allelic series); in assay [14] it was 11.5 upbm affinity estimate (log intensity, higher = more binding, comparable within an allelic series); in assay [19] it was 11.2 upbm affinity estimate (log intensity, higher = more binding, comparable within an allelic series); in assay [5], 11.1 upbm affinity estimate (log intensity, higher = more binding, comparable within an allelic series).
Regarding ATTAATGC, the binding signal in assay [9] was 11 upbm affinity estimate (log intensity, higher = more binding, comparable within an allelic series); in [2] it was 12.1 upbm affinity estimate (log intensity, higher = more binding, comparable within an allelic series); in assay [5] it was 10.9 upbm affinity estimate (log intensity, higher = more binding, comparable within an allelic series); in [11] it was 8.84 upbm affinity estimate (log intensity, higher = more binding, comparable within an allelic series).
CCAATTAG: the binding signal in [1] was 13.1 upbm affinity estimate (log intensity, higher = more binding, comparable within an allelic series); in assay [2] it was 12.2 upbm affinity estimate (log intensity, higher = more binding, comparable within an allelic series); in assay [3] it was 13.3 upbm affinity estimate (log intensity, higher = more binding, comparable within an allelic series); in [4], 13.1 upbm affinity estimate (log intensity, higher = more binding, comparable within an allelic series); in assay [5] it was 10.8 upbm affinity estimate (log intensity, higher = more binding, comparable within an allelic series); in assay [6], 10.8 upbm affinity estimate (log intensity, higher = more binding, comparable within an allelic series). The binding signal in assay [7] was 12.1 upbm affinity estimate (log intensity, higher = more binding, comparable within an allelic series).
For the sequence CAAATTAA, the binding signal was 12.4 upbm affinity estimate (log intensity, higher = more binding, comparable within an allelic series) in assay [2] and 11 upbm affinity estimate (log intensity, higher = more binding, comparable within an allelic series) in [5].
As to CCAATTAC, the binding signal in assay [13] was 10.9 upbm affinity estimate (log intensity, higher = more binding, comparable within an allelic series); in assay [14] it was 10.6 upbm affinity estimate (log intensity, higher = more binding, comparable within an allelic series).
Consider AATTAGTA, for which the binding signal in assay [2] is 12.2 upbm affinity estimate (log intensity, higher = more binding, comparable within an allelic series); in assay [10] it was 9.94 upbm affinity estimate (log intensity, higher = more binding, comparable within an allelic series); in assay [5] it was 11 upbm affinity estimate (log intensity, higher = more binding, comparable within an allelic series); in assay [12] it was 11.3 upbm affinity estimate (log intensity, higher = more binding, comparable within an allelic series).
GCCAATTA: the binding signal in assay [1] is 12.5 upbm affinity estimate (log intensity, higher = more binding, comparable within an allelic series); in [4], 12.8 upbm affinity estimate (log intensity, higher = more binding, comparable within an allelic series).
As for AATTAGCA, the binding signal in assay [2] was 12.1 upbm affinity estimate (log intensity, higher = more binding, comparable within an allelic series); in assay [3], 13 upbm affinity estimate (log intensity, higher = more binding, comparable within an allelic series); in [5], 10.9 upbm affinity estimate (log intensity, higher = more binding, comparable within an allelic series); in assay [6], 10.8 upbm affinity estimate (log intensity, higher = more binding, comparable within an allelic series); in assay [7], 12.1 upbm affinity estimate (log intensity, higher = more binding, comparable within an allelic series).
As for CCTTCGAG, the binding signal was 8.5 upbm affinity estimate (log intensity, higher = more binding, comparable within an allelic series) in [8]; 8.46 upbm affinity estimate (log intensity, higher = more binding, comparable within an allelic series) in assay [13]; 8.5 upbm affinity estimate (log intensity, higher = more binding, comparable within an allelic series) in assay [14].
Take CCCAGGCG: the binding signal is 9.48 upbm affinity estimate (log intensity, higher = more binding, comparable within an allelic series) in assay [15]; 9.7 upbm affinity estimate (log intensity, higher = more binding, comparable within an allelic series) in [16]; 9.62 upbm affinity estimate (log intensity, higher = more binding, comparable within an allelic series) in assay [17]; 10.1 upbm affinity estimate (log intensity, higher = more binding, comparable within an allelic series) in [3]; 9.63 upbm affinity estimate (log intensity, higher = more binding, comparable within an allelic series) in assay [19]; 10.5 upbm affinity estimate (log intensity, higher = more binding, comparable within an allelic series) in assay [6]. In addition, in [7], the binding signal was 7.13 upbm affinity estimate (log intensity, higher = more binding, comparable within an allelic series).
For CAATTATA, the binding signal in [8] is 10.1 upbm affinity estimate (log intensity, higher = more binding, comparable within an allelic series); in assay [15] it was 12.5 upbm affinity estimate (log intensity, higher = more binding, comparable within an allelic series); in assay [9], 11.4 upbm affinity estimate (log intensity, higher = more binding, comparable within an allelic series); in [10], 10 upbm affinity estimate (log intensity, higher = more binding, comparable within an allelic series); in assay [11], 8.95 upbm affinity estimate (log intensity, higher = more binding, comparable within an allelic series); in [12], 11.9 upbm affinity estimate (log intensity, higher = more binding, comparable within an allelic series).
GAGCTGGC: the binding signal in assay [9] is 8.29 upbm affinity estimate (log intensity, higher = more binding, comparable within an allelic series); in assay [11] it was 8.35 upbm affinity estimate (log intensity, higher = more binding, comparable within an allelic series).
As for CCGTAGGC, the binding signal in [15] was 9.73 upbm affinity estimate (log intensity, higher = more binding, comparable within an allelic series); in [9], 8.48 upbm affinity estimate (log intensity, higher = more binding, comparable within an allelic series); in assay [16], 9.68 upbm affinity estimate (log intensity, higher = more binding, comparable within an allelic series); in [17], 9.78 upbm affinity estimate (log intensity, higher = more binding, comparable within an allelic series); in assay [19] it was 9.77 upbm affinity estimate (log intensity, higher = more binding, comparable within an allelic series); in assay [11] it was 8.4 upbm affinity estimate (log intensity, higher = more binding, comparable within an allelic series).
